Data from article PMC12820563, “FoxP3 forms a head-to-head dimer in vivo and stabilizes its multimerization on adjacent microsatellites”.
The full ranking holds about 16,000 sequences; the median of “rpm ratio (pull-down/input)” is about 0.94, and the highest 2% start at about 1.7. This is one part of a sample in which the highest values are shown more often than they occur.

Each sequence was assayed against T1, MBP-FoxP1dN (Mus musculus, UniProt P58462 326-579) (assay: PD-seq (MBP pull-down with sequencing); 20 mM Tris-HCl pH 7.5, 100 mM NaCl, 1.5 mM MgCl2, 0.4 uM protein, 0.1 uM dsDNA library, 30 min, room temperature, amylose pull-down; high values mean tight binding). Conditions: protein: recombinant; tags: His6-MBP; chain copies: 2; dsDNA, one strand shown.
T1 sequence: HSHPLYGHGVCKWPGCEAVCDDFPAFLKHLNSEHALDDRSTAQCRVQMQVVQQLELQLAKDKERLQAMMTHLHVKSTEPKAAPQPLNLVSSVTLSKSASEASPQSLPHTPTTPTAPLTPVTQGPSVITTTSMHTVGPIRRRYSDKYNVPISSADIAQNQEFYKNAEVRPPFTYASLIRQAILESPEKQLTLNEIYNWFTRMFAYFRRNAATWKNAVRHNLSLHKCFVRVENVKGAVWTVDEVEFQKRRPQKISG
Method in brief: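 A degenerate double-stranded DNA library, filled in with Klenow, was added at 0.1 µM to 0.4 µM His6-MBP-tagged mouse FoxP3 or FoxP1 fragment lacking the N-terminus, expressed in E. coli. Incubation lasted 30 min at room temperature in Tris pH 7.5 buffer with NaCl and MgCl2, after which complexes were collected on amylose resin, washed three times, digested with proteinase K to free the DNA, barcoded by PCR and sequenced by Illumina. Binding is the pooled-replicate reads-per-million enrichment of pull-down over input.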

Row | Sequence | binding signal
1 | GATGATTGTTCTCCCAGCTGATGAATTGGTATTATCGAGTAAACAAATTTTCCTAATCTTTCTGTTCAAGCGCCATCTAC | 1.9 RPM ratio (pull-down/input)
2 | GATGATTGTTCTCCCAGCTGATGAATTGTTTGTATCGAGTAAACAAATTTTCCTAATCTTTCTGTTCAAGCGCCATCTAC | 2.64 RPM ratio (pull-down/input)
3 | GATGATTGTTCTCCCAGCTGATGAATTACAGTGTTCGAGTAAACAAATTTTCCTAATCTTTCTGTTCAAGCGCCATCTAC | 1.16 RPM ratio (pull-down/input)
4 | GATGATTGTTCTCCCAGCTGATGAATTCTAATTGTCGAGTAAACAAATTTTCCTAATCTTTCTGTTCAAGCGCCATCTAC | 1.29 RPM ratio (pull-down/input)
5 | GATGATTGTTCTCCCAGCTGATGAATTATACCCGTCGAGTAAACAAATTTTCCTAATCTTTCTGTTCAAGCGCCATCTAC | 0.898 RPM ratio (pull-down/input)
6 | GATGATTGTTCTCCCAGCTGATGAATTAGGAACGTCGAGTAAACAAATTTTCCTAATCTTTCTGTTCAAGCGCCATCTAC | 0.882 RPM ratio (pull-down/input)
7 | GATGATTGTTCTCCCAGCTGATGAATTATCCGCATCGAGTAAACAAATTTTCCTAATCTTTCTGTTCAAGCGCCATCTAC | 1.15 RPM ratio (pull-down/input)
8 | GATGATTGTTCTCCCAGCTGATGAATTTTTCATCTCGAGTAAACAAATTTTCCTAATCTTTCTGTTCAAGCGCCATCTAC | 0.937 RPM ratio (pull-down/input)
9 | GATGATTGTTCTCCCAGCTGATGAATTTAATGTTTCGAGTAAACAAATTTTCCTAATCTTTCTGTTCAAGCGCCATCTAC | 1.15 RPM ratio (pull-down/input)
10 | GATGATTGTTCTCCCAGCTGATGAATTCAACGCGTCGAGTAAACAAATTTTCCTAATCTTTCTGTTCAAGCGCCATCTAC | 0.959 RPM ratio (pull-down/input)
11 | GATGATTGTTCTCCCAGCTGATGAATTGTTTGCATCGAGTAAACAAATTTTCCTAATCTTTCTGTTCAAGCGCCATCTAC | 2.26 RPM ratio (pull-down/input)
12 | GATGATTGTTCTCCCAGCTGATGAATTGTTAGTATCGAGTAAACAAATTTTCCTAATCTTTCTGTTCAAGCGCCATCTAC | 1.76 RPM ratio (pull-down/input)
13 | GATGATTGTTCTCCCAGCTGATGAATTTCTGTGATCGAGTAAACAAATTTTCCTAATCTTTCTGTTCAAGCGCCATCTAC | 1.02 RPM ratio (pull-down/input)
14 | GATGATTGTTCTCCCAGCTGATGAATTCGGACCCTCGAGTAAACAAATTTTCCTAATCTTTCTGTTCAAGCGCCATCTAC | 0.79 RPM ratio (pull-down/input)
15 | GATGATTGTTCTCCCAGCTGATGAATTGGTTGTTTCGAGTAAACAAATTTTCCTAATCTTTCTGTTCAAGCGCCATCTAC | 1.45 RPM ratio (pull-down/input)
16 | GATGATTGTTCTCCCAGCTGATGAATTTTGTTGATCGAGTAAACAAATTTTCCTAATCTTTCTGTTCAAGCGCCATCTAC | 2.8 RPM ratio (pull-down/input)
17 | GATGATTGTTCTCCCAGCTGATGAATTCCATTACTCGAGTAAACAAATTTTCCTAATCTTTCTGTTCAAGCGCCATCTAC | 0.874 RPM ratio (pull-down/input)

Row | Sequence | binding signal
18 | GATGATTGTTCTCCCAGCTGATGAATTGGTCAGGTCGAGTAAACAAATTTTCCTAATCTTTCTGTTCAAGCGCCATCTAC | 0.794 RPM ratio (pull-down/input)
19 | GATGATTGTTCTCCCAGCTGATGAATTCGAATCTTCGAGTAAACAAATTTTCCTAATCTTTCTGTTCAAGCGCCATCTAC | 0.84 RPM ratio (pull-down/input)
20 | GATGATTGTTCTCCCAGCTGATGAATTCTTATTGTCGAGTAAACAAATTTTCCTAATCTTTCTGTTCAAGCGCCATCTAC | 2.49 RPM ratio (pull-down/input)
21 | GATGATTGTTCTCCCAGCTGATGAATTACTTTATTCGAGTAAACAAATTTTCCTAATCTTTCTGTTCAAGCGCCATCTAC | 1.15 RPM ratio (pull-down/input)
22 | GATGATTGTTCTCCCAGCTGATGAATTAGCCGTTTCGAGTAAACAAATTTTCCTAATCTTTCTGTTCAAGCGCCATCTAC | 0.852 RPM ratio (pull-down/input)
23 | GATGATTGTTCTCCCAGCTGATGAATTAGGTGGGTCGAGTAAACAAATTTTCCTAATCTTTCTGTTCAAGCGCCATCTAC | 0.78 RPM ratio (pull-down/input)
24 | GATGATTGTTCTCCCAGCTGATGAATTTTTGTTCTCGAGTAAACAAATTTTCCTAATCTTTCTGTTCAAGCGCCATCTAC | 0.963 RPM ratio (pull-down/input)
25 | GATGATTGTTCTCCCAGCTGATGAATTACAGCAATCGAGTAAACAAATTTTCCTAATCTTTCTGTTCAAGCGCCATCTAC | 1.28 RPM ratio (pull-down/input)
26 | GATGATTGTTCTCCCAGCTGATGAATTTCACTAGTCGAGTAAACAAATTTTCCTAATCTTTCTGTTCAAGCGCCATCTAC | 0.76 RPM ratio (pull-down/input)
27 | GATGATTGTTCTCCCAGCTGATGAATTATCAACATCGAGTAAACAAATTTTCCTAATCTTTCTGTTCAAGCGCCATCTAC | 2.09 RPM ratio (pull-down/input)
28 | GATGATTGTTCTCCCAGCTGATGAATTCTTAATATCGAGTAAACAAATTTTCCTAATCTTTCTGTTCAAGCGCCATCTAC | 1.08 RPM ratio (pull-down/input)
29 | GATGATTGTTCTCCCAGCTGATGAATTATTAATGTCGAGTAAACAAATTTTCCTAATCTTTCTGTTCAAGCGCCATCTAC | 1.35 RPM ratio (pull-down/input)
30 | GATGATTGTTCTCCCAGCTGATGAATTTTTTGCGTCGAGTAAACAAATTTTCCTAATCTTTCTGTTCAAGCGCCATCTAC | 1.1 RPM ratio (pull-down/input)
31 | GATGATTGTTCTCCCAGCTGATGAATTCCTATTATCGAGTAAACAAATTTTCCTAATCTTTCTGTTCAAGCGCCATCTAC | 1.33 RPM ratio (pull-down/input)
32 | GATGATTGTTCTCCCAGCTGATGAATTTTGTGTATCGAGTAAACAAATTTTCCTAATCTTTCTGTTCAAGCGCCATCTAC | 2.15 RPM ratio (pull-down/input)
33 | GATGATTGTTCTCCCAGCTGATGAATTTTATGAATCGAGTAAACAAATTTTCCTAATCTTTCTGTTCAAGCGCCATCTAC | 0.942 RPM ratio (pull-down/input)
34 | GATGATTGTTCTCCCAGCTGATGAATTATGCGATTCGAGTAAACAAATTTTCCTAATCTTTCTGTTCAAGCGCCATCTAC | 1.06 RPM ratio (pull-down/input)
